# How the values were obtained:
# [1] = tested on: JAK3(JH1domain-catalytic)
# [2] = tested on: LATS1
# [3] = tested on: LATS2
# [4] = tested on: LIMK2
# [5] = tested on: T1, LOK
# T1 construct: gene STK10
# [6] = tested on: LRRK2
# 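Note: kd values determined as follow-up on hits from a single-replicate KINOMEscan panel screen.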
smiles,measurement,setting,value
COc1cccc(C2=C(Nc3cc(Cl)c(O)c(Cl)c3)C(=O)NC2=O)c1 [SB-390767],Kd,[1],0.12 µM
Cc1c(Cn2c(C)c(C)n3c(=O)cc(N4CCOCC4)nc23)cccc1C(F)(F)F [GSK2328680],Kd,[2],> 10 µM
COc1ccc(Nc2nccc(N3CCC(NC(=O)C(C)c4ccc(Cl)cc4)CC3)n2)cc1 (stereo not shown) [GSK1379812],Kd,[3],> 10 µM
CC(=O)c1c(C)c2cnc(Nc3ccc(N4CCNCC4)cn3)nc2n(C2CCCC2)c1=O,Kd,[4],> 10 µM
CCn1c(-c2c(N)noc2C)nc2cnccc21 [SB-737856],Kd,[4],> 10 µM
CS(=O)(=O)Cc1ccc(Nc2nccc(-c3c(-c4cccc(NC(=O)C5CCCCC5)c4)nn4ncccc34)n2)cc1 [GSK350559],Kd,[5],0.36 µM
Cc1ccc(NC(=O)c2ccc(Cl)cc2)cc1-c1ccc(C(=O)Nc2ccncc2)cc1 [GSK1398467],Kd,[6],> 10 µM
